# Data as given in PubChem BioAssay.
# Activity calls are given as the source filed them. Unless noted, the rule behind the calls is not given here.
# Tests used:
# [1] = Wnt pathway potentiators raising nuclear beta-catenin – imaging, WNT3A-conditioned medium, mouse C2C12, NPC library, primary screen (AID 1117326; in the data active = nuclear beta-catenin stimulation mostly above about 4.2%, no sharp cut-off; inactive = mostly below about 10%); settings: stronger effect = higher value
# [2] = stimulators of insulin release from INS-1E, primary screen, cell-based, 5 mM glucose, NPC library (AID 1117329;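 active = compound raises insulin release from rat beta cells at 5 mM glucose, no numeric limit stated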); settings: rat INS-1E insulin secretion, at 10 µM, stronger effect = higher value
# [3] = growth inhibition of GSK3B-pretreated HCT116 cells – cell-based, CellTiter-Glo, 0.2 to 20 µM (AID 1117336;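 active = compounds lowering colon cancer cell viability after pretreatment blocking the GSK3B kinase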); settings: HCT116 viability after GSK3B inhibitor, at 20 µM, stronger effect = higher value
# [4] = inhibition of endothelial tube formation, primary screen, imaging, VEGF stimulated, CD31 staining, tube area, NPC library (AID 1117340;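 active = compound that reduces growth-factor-driven endothelial tube area in a mixed cell culture, no cutoff stated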); settings: VEGF-stimulated ADSC/ECFC co-culture, at 10 µM, stronger effect = higher value
# [5] = GLP1 release stimulators, primary, NCI-H716, NPC library (AID 1117341;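 active = compound raises GLP1 secretion from the human gut endocrine cells, with no numeric limit stated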); settings: NCI-H716 cells, at 10 µM, stronger effect = higher value
# [6] = HCT116 colon cancer cell growth inhibition, primary screen, CellTiter-Glo luminescence, NPC library (AID 1117342;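 active = compounds that lower survival of HCT116 colon cancer cells in the luminescence readout, no numeric limit stated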); settings: at 20 µM (top of the series)
# [7] = reduced SW480 viability measured with CellTiter-Glo, NPC library, primary (AID 1117343;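 active = compounds that lower viability of the colon cancer cells in the luminescence readout, with no numeric limit stated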); settings: CellTiter-Glo luminescence; at 20 µM (top of the series)
# [8] = NPC library primary testing for decreased DLD-1 cell viability via CellTiter-Glo (AID 1117346;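 active = compounds that lower survival of DLD-1 colon cancer cells in the luminescence readout, no cutoff given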); settings: DLD-1 viability, CellTiter-Glo luminescence; at 20 µM (top of the series)
# [9] = liver-stage malaria parasite load reduction – cell-based, known kinase inhibitor set, luminescence, hepatoma host viability (AID 624392); settings: Plasmodium liver stage in hepatoma cells, luciferase luminescence, concentration not given here; liver cell % of control: measured here: host liver cell viability; parasite % of control: stronger effect = lower value;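 note: infected cells incubated roughly two days before readout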
# [10] = altered dexamethasone sensitivity, NF-kB reporter, cell-based, luciferase, IL-1B stimulus (AID 624486); settings: IL-1B + dexamethasone, luminescence; percent of negative control (+Dex): actives lie on both sides, concentration not given here; z-score: measured here: IL-1B alone, no Dex;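 for percent of negative control (+Dex): 100% = mean signal of vehicle control wells on the plate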
# [11] = C. elegans survival during P. aeruginosa infection – whole organism (AID 651566);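 note: tested at 14 µM; sign flipped so higher z means a lower ratio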; settings: C. elegans killed by P. aeruginosa, survival ratio
# [12] = pro-inflammatory signaling induction in mouse macrophages – cell-based, murine, luminescence (AID 652131); settings: murine macrophage pro-inflammatory reporter, stronger effect = higher value
# [13] = inducers of IRF3 signaling, differentiated THP-1 – cell-based, PMA-stimulated THP-1, luminescence (AID 1053176); settings: PMA-differentiated THP-1, IRF3 reporter luminescence; stronger effect = higher value
# [14] = MELAS cybrid and Rieske KO viability enhancers – cell-based, MELAS cybrids, Rieske KO mouse fibroblasts, CellTiter-Glo, primary screen (AID 1508586;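 active = mean z-score across replicates of 1.96 or higher in either the MELAS or the Rieske mutant cell line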;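 note: z relative to plate mean and SD of compound and empty wells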); settings: low glucose
# [15] = MELAS cybrid survival, CellTiter-Glo 48 h, stronger effect = higher value
# [16] = Rieske KO mouse fibroblast survival, CellTiter-Glo 72 h
SMILES,nuclear beta-catenin stimulation ([1]; at 10 µM),"nuclear beta-catenin stimulation ([1]; stimulation, at 2 µM) [%]",insulin secretion stimulation [2],viability decrease [3],tube area decrease [4],GLP1 secretion stimulation [5],inhibition of viability [6],viability decrease (inhibition) [7],viability decrease (inhibition) [8],liver cell % of control [9] [%],parasite % of control [9],percent of negative control (+Dex) [10],z-score [10],z-score [11],z-score [12],fraction signal [13],"z-score [14, 15]","z-score [14, 16]"
Cc1ccccc1C(=O)N1CC/C(=N\OS(=O)(=O)O)c2ccc(Cl)cc21,0.7% (inactive),-1.3,3.05% (inactive),19.7% (inactive),-2.3% (inactive),3.1% (inactive),1.4% (inactive),-15.6% (inactive),-6.4% (inactive),–,–,–,–,–,–,–,–,–
COc1ccccc1Oc1nccc(-c2c(-c3ccc(F)cc3)ncn2C2CCNCC2)n1,–,–,–,–,–,–,–,–,–,89.7,136% (inactive),104% (inactive),0.275,0.105 (inactive),0.324 (inactive),0.001 (inactive),-0.339 (inactive),-0.367
Cc1cccc(Oc2nccc(-c3c(-c4ccc(F)cc4)ncn3C3CCNCC3)n2)c1C,–,–,–,–,–,–,–,–,–,58.8,99.5% (inactive),104% (inactive),0.6,-0.775 (inactive),8.3 (active),-0.0055 (inactive),-0.134 (inactive),-0.269
CC(C)OP(=O)(CP(=O)(OC(C)C)OC(C)C)OC(C)C,-0.3% (inactive),1.5,0.8% (inactive),-8.5% (inactive),11.4% (inactive),-0.8% (inactive),1.5% (inactive),-11.1% (inactive),10.4% (inactive),–,–,–,–,–,–,–,–,–
CS(=O)(=O)CCN(CC#N)Cc1ccc(-c2ccc3ncnc(Nc4ccc(OCc5cccc(F)c5)c(Cl)c4)c3c2)o1,–,–,–,–,–,–,–,–,–,98.1,143% (inactive),82% (inactive),-0.4,0.225 (inactive),0.25 (inactive),0.001 (inactive),-0.391 (inactive),-0.288
CS(=O)(=O)c1ccc(Oc2nccc(-c3c(-c4ccc(F)cc4)ncn3C3CCNCC3)n2)cc1,–,–,–,–,–,–,–,–,–,78.7,128% (inactive),92% (inactive),0.015,-0.505 (inactive),-0.16 (inactive),-0.008 (inactive),-0.0537 (inactive),-0.376
O=C(CO)[C@@H](O)[C@H](O)[C@@H](O)C(=O)O,-2.6% (inactive),-0.9,0.7% (inactive),-2.4% (inactive),-0.1% (inactive),-5.4% (inactive),2.2% (inactive),0.3% (inactive),-3.1% (inactive),–,–,–,–,–,–,–,–,–
CCOc1ccc(S(=O)(=O)O)c2cccnc12,-0.1% (inactive),0.5,6% (inactive),-10.2% (inactive),-5.5% (inactive),-3.3% (inactive),-0.3% (inactive),1.9% (inactive),0.1% (inactive),–,–,–,–,–,–,–,–,–
Cc1cc(CCCOc2c(C)cc(-c3noc(C(F)(F)F)n3)cc2C)on1,9.7% (inactive),-3.5,-0.2% (inactive),46.3% (inactive),-0.1% (inactive),-4.1% (inactive),68.5% (active),45.6% (inactive),71.8% (active),–,–,–,–,–,–,–,–,–
Fc1ccc(-c2ncn(C3CCNCC3)c2-c2ccnc(Oc3ccccc3)n2)cc1,–,–,–,–,–,–,–,–,–,73.1,120% (inactive),102% (inactive),0.6,0.255 (inactive),0.32 (inactive),-0.004 (inactive),-0.224 (inactive),-0.286
O=C1NC(=O)C(c2ccccc2Cl)=C1Nc1cc(Cl)c(O)c(Cl)c1,–,–,–,–,–,–,–,–,–,90.9,128% (inactive),95.5% (inactive),0.49,-0.07 (inactive),0.319 (inactive),-0.002 (inactive),-0.0492 (inactive),-0.159
Fc1ccc(-c2ncn(C3CCNCC3)c2-c2ccnc(Oc3ccc(F)c(F)c3)n2)cc1,–,–,–,–,–,–,–,–,–,83,166% (inactive),106% (inactive),1.34,0.595 (inactive),0.167 (inactive),0.003 (inactive),-0.134 (inactive),-0.514
O=C1NC(=O)C(c2cccc([N+](=O)[O-])c2)=C1Nc1cc(Cl)c(O)c(Cl)c1,–,–,–,–,–,–,–,–,–,108,92.3% (inactive),80.5% (inactive),-0.485,0.045 (inactive),0.634 (inactive),-0.003 (inactive),-0.803 (inactive),-0.48
C=C1C(=C/C=C2\CCC[C@]3(C)[C@@H]([C@H](C)/C=C/[C@@H](O)C4CC4)CC[C@@H]23)C[C@@H](O)C[C@@H]1O,2.6% (inactive),4.1,4.15% (inactive),103% (active),19.7% (inactive),3.9% (inactive),82% (active),111% (active),92.9% (active),–,–,–,–,–,–,–,–,–
N#Cc1c(NC(=O)c2ccc(F)c3ccccc23)sc2c1CCCC2,–,–,–,–,–,–,–,–,–,93.8,163% (inactive),118% (inactive),0.625,1.47 (inactive),-1.25 (inactive),0.0065 (inactive),-0.605 (inactive),0.108
N#Cc1c(NC(=O)c2cccc3ccccc23)sc2c1CCCN2C(=O)C1CC1,–,–,–,–,–,–,–,–,–,190,15.9% (inactive),106% (inactive),-0.12,-0.17 (inactive),-0.734 (inactive),0.002 (inactive),-0.726 (inactive),-0.0978
CCCCCCCCCCCCOS(=O)(=O)O,2.3% (inactive),1.9,0.9% (inactive),-7.5% (inactive),4.9% (inactive),15.2% (inactive),-7.97% (inactive),-57.7% (inactive),-12.9% (inactive),–,–,–,–,–,–,–,–,–
Oc1ccc(CCNCCCCCCNCCc2ccccc2)cc1O,5% (inactive),0.9,27.8% (active),83.3% (active),31.4% (inactive),0.6% (inactive),83.5% (active),99.5% (active),101% (active),–,–,–,–,–,–,–,–,–
Fc1ccc(-c2ncn(C3CCNCC3)c2-c2ccnc(Oc3cccc(C(F)(F)F)c3)n2)cc1,–,–,–,–,–,–,–,–,–,97,156% (inactive),97% (inactive),0.355,0.19 (inactive),-0.64 (inactive),0.0045 (inactive),-0.429 (inactive),-0.412
COc1ccc2cc(C=O)ccc2c1,0.1% (inactive),0.2,0.95% (inactive),17.4% (inactive),-8.2% (inactive),-3.7% (inactive),16.4% (inactive),7% (inactive),5.8% (inactive),–,–,–,–,–,–,–,–,–
CC(=O)c1ccc(OCC(=O)N2CCCCC2)cc1,1.1% (inactive),-0.3,0.25% (inactive),7.4% (inactive),7% (active),0.7% (inactive),-3.4% (inactive),-3.6% (inactive),-2.8% (inactive),–,–,–,–,–,–,–,–,–
O=C1CCC(C(=O)O)N1 (configuration not stated),-1.2% (inactive),2.3,2.6% (inactive),-7.5% (inactive),6.4% (inactive),-3.6% (inactive),2.4% (inactive),-1.5% (inactive),-4% (inactive),–,–,–,–,–,–,–,–,–
C[C@H]1C[C@H]2[C@@H]3CCC4=CC(=O)C=C[C@]4(C)[C@@]3(Cl)[C@@H](O)C[C@]2(C)[C@@]1(O)C(=O)CO,0.9% (inactive),0.5,6.9% (inactive),-136% (inactive),14.4% (inactive),-0.3% (inactive),15.8% (inactive),70.7% (active),13.2% (inactive),–,–,–,–,–,–,–,–,–
